Assay results as given in the supplement of paper PMC8728848.
The sample as a whole holds a higher share of the strongest signals than the screen did.

How the values were obtained:
Assay in all cases: glycan array binding signal (z-score within array); higher = stronger binding
Details in all cases: glycan notation: IUPAC condensed, linker removed
[1] = molecular target: GlcNAc(b1-3)Gal(b1-4)GlcNAc(b1-2)Man(a1-3)[GlcNAc(b1-3)Gal(b1-4)GlcNAc(b1-2)Man(a1-6)]Man(b1-4)GlcNAc(b1-4)GlcNAc
Method in brief: (§1)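 From the Consortium for Functional Glycomics database, 3228 arrays were curated, keeping only those whose protein sequence was available. Binding is given as a within-array Z-score averaged across arrays sharing a protein sequence and across linkers. Negative Z-scores can be read as non-binding.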

[2] = molecular target: GlcNAc(b1-3)Gal(b1-4)GlcNAc(b1-3)Gal(b1-4)GlcNAc(b1-3)GalNAc
Method in brief: as §1

[3] = molecular target: GlcNAc(b1-6)Gal(b1-4)GlcNAc
Method in brief: as §1

[4] = molecular target: Man(a1-2)Man(a1-2)Man(a1-3)Man
Method in brief: as §1

[5] = molecular target: Man(a1-3)[Man(a1-6)]Man(b1-4)GlcNAc(b1-4)[Fuc(a1-6)]GlcNAc
Method in brief: as §1

[6] = molecular target: Neu5Ac(a2-3)Gal(b1-4)GlcNAc(b1-2)[Neu5Ac(a2-3)Gal(b1-4)GlcNAc(b1-6)]Man(a1-6)[Neu5Ac(a2-3)Gal(b1-4)GlcNAc(b1-2)Man(a1-3)][GlcNAc(b1-4)]Man(b1-4)GlcNAc(b1-4)GlcNAc
Method in brief: as §1

[7] = molecular target: Neu5Ac(a2-3)Gal(b1-4)GlcNAc(b1-3)Gal(b1-4)GlcNAc
Method in brief: as §1

[8] = molecular target: Neu5Ac(a2-3)Gal(b1-4)GlcNAc(b1-3)Gal(b1-4)GlcNAc(b1-3)[Neu5Ac(a2-3)Gal(b1-4)GlcNAc(b1-3)Gal(b1-4)GlcNAc(b1-6)]GalNAc
Method in brief: as §1

[9] = molecular target: Neu5Ac(a2-3)Gal(b1-4)[Fuc(a1-3)]GlcNAc(b1-3)GalNAc
Method in brief: as §1

[10] = molecular target: Neu5Ac(a2-3)Gal(b1-4)[Fuc(a1-3)]GlcNAc(b1-6)[Gal(b1-3)]GalNAc
Method in brief: as §1

Neu5Ac(a2-3)GalNAc = molecular target: Neu5Ac(a2-3)GalNAc
Method in brief: as §1

[11] = molecular target: Neu5Ac(a2-6)Gal(b1-4)GlcNAc(b1-2)Man(a1-3)[GlcNAc(b1-4)][Neu5Ac(a2-6)Gal(b1-4)GlcNAc(b1-2)Man(a1-6)]Man(b1-4)GlcNAc(b1-4)GlcNAc
Method in brief: as §1

[12] = molecular target: Neu5Ac(a2-6)Gal(b1-4)GlcNAc(b1-2)Man(a1-6)Man(b1-4)GlcNAc(b1-4)GlcNAc
Method in brief: as §1

[13] = molecular target: Neu5Ac(a2-6)Gal(b1-4)GlcNAc(b1-3)GalNAc
Method in brief: as §1

[14] = molecular target: Neu5Gc(a2-3)Gal(b1-4)GlcNAc(b1-3)Gal(b1-4)GlcNAc(b1-2)Man(a1-3)[Neu5Gc(a2-3)Gal(b1-4)GlcNAc(b1-3)Gal(b1-4)GlcNAc(b1-2)Man(a1-6)]Man(b1-4)GlcNAc(b1-4)GlcNAc
Method in brief: as §1

B1: SRA-1 (Homo sapiens), P21757 (protein)
chain: MEQWDHFHNQQEDTDSCSESVKFDARSMTALLPPNPKNSPSLQEKLKSFKAALIALYLLVFAVLIPLIGIVAAQLLKWETKNCSVSSTNANDITQSLTGKGNDSEEEMRFQEVFMEHMSNMEKRIQHILDMEANLMDTEHFQNFSMTTDQRFNDILLQLSTLFSSVQGHGNAIDEISKSLISLNTTLLDLQLNIENLNGKIQENTFKQQEEISKLEERVYNVSAEIMAMKEEQVHLEQEIKGEVKVLNNITNDLRLKDWEHSQTLRNITLIQGPPGPPGEKGDRGPTGESGPRGFPGPIGPPGLKGDRGAIGFPGSRGLPGYAGRPGNSGPKGQKGEKGSGNTLTPFTKVRLVGGSGPHEGRVEILHSGQWGTICDDRWEVRVGQVVCRSLGYPGVQAVHKAAHFGQGTGPIWLNEVFCFGRESSIEECKIRQWGTRACSHSEDAGVTCTL
**Q.** With B1 as the binder, how does the “glycan array binding signal (z-score)” value [1] read?
**A.** -0.204

**Q.** And the “glycan array binding signal (z-score)” value [2]?
**A.** 0.215

**Q.** And the “glycan array binding signal (z-score)” value [3]?
**A.** 0.773

**Q.** What about the “glycan array binding signal (z-score)” value [4] of the same binder?
**A.** -0.235

**Q.** And the “glycan array binding signal (z-score)” value [5]?
**A.** -0.293

**Q.** And the “glycan array binding signal (z-score)” value [6]?
**A.** -0.583

**Q.** And the “glycan array binding signal (z-score)” value [7]?
**A.** 0.027

**Q.** And the “glycan array binding signal (z-score)” value [8]?
**A.** 0.253

**Q.** What about the “glycan array binding signal (z-score)” value [9] of the same binder?
**A.** 1.05

**Q.** And the “glycan array binding signal (z-score)” value [10]?
**A.** 1.18

**Q.** And the “glycan array binding signal (z-score)” value (Neu5Ac(a2-3)GalNAc)?
**A.** -0.364

**Q.** What about the “glycan array binding signal (z-score)” value [11] of the same binder?
**A.** -0.341

**Q.** And the “glycan array binding signal (z-score)” value [12]?
**A.** 0.243

**Q.** What about the “glycan array binding signal (z-score)” value [13] of the same binder?
**A.** -0.285

**Q.** And the “glycan array binding signal (z-score)” value [14]?
**A.** 0.684
